PubChem BioAssay
Inconclusive results are not listed. Activity calls are given as the source filed them.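 The calls were made as follows, unless noted: active = inhibition over a set limit, the all-compound mean plus 3 SD, in both replicate runs; inconclusive = over that limit in just one replicate run; inactive = at or under that limit in both runs.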

What was measured:
[1] = reducers of endogenous Her2 protein level, primary screen, SKBR3 breast tumor cells, AlphaScreen, ATP viability (AID 461;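 active = Her2 level under about 52% in both replicate screens, with viability over 70% of control, limit read from the data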;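 as to Her2 level: lower value means less Her2 protein in the cells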;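 as to viability: percent of carrier control wells set as 100% viability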); details: 18-24 h, measured here: SKBR3 viability, ATP luminescence, at 10 µM
[2] = target: Receptor tyrosine-protein kinase erbB-2 (Homo sapiens) (UniProt P04626); test: as above; details: 18-24 h, at 10 µM, stronger effect = lower value
[3] = SK-BR-3 cell growth inhibitors, pilot screen, 24 h, human (AID 572;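 active = viability at or below 10% of carrier control in both of two separate runs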;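 also: compound exposure lasted between 18 and 24 h rather than exactly 24 h; 100% = carrier-treated control wells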); details: SK-BR-3 viability, CellTiter-Glo luminescence, at 10 µM, stronger effect = lower value
[4] = HUVEC growth inhibition – cell-based, human, primary screen (AID 575;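 active = viability at or below 30% in both replicate assays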;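 also: 100% = median of untreated cell wells with 0.1% DMSO on each plate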); details: HUVEC proliferation, CellTiter-Glo luminescence, 72 h; at 10 µM; stronger effect = lower value
[5] = growth inhibitors of H69AR lung tumor, primary screen, human, duplicate replicates (AID 580;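 active = viability at or under a set limit in both replicates, limit being median viability minus 3 SD, cut at about 48% in these data, passing the limit was not always enough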;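 also: 100% = mean luminescence of untreated wells and 0% = no signal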); details: H69AR lung tumor cells viability, ATP luminescence, 72 h; at 10 µM; stronger effect = lower value
[6] = reversal of MRP1-mediated doxorubicin resistance, pilot screen, H69AR cells, doxorubicin co-treatment (AID 601;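 active = viability loss from added drug above about 55%, and viability with drug at most 40%, in both replicates, limit read from the data, passing the limit was not always enough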); details: CellTiter-Glo, 72 h, at 10 µM; for differential viability (reversal): stronger effect = higher value
[7] = 384-well plate pilot, post-Golgi transport modulator project, inhibition of yeast transport mutant growth (AID 636; in the data active = inhibition above about 31%); details: absorbance 615 nm, about 18 h, stronger effect = higher value
[8] = growth suppression of yeast trafficking mutant, preliminary HTS, modulators of trafficking downstream of Golgi apparatus project, 1536-format plate, OD 615 nm (AID 637; in the data active = inhibition above about 30%); details: yeast transport mutant growth, absorbance 615 nm, 18 h; stronger effect = higher value
[9] = OD615 S. cerevisiae growth inhibition, permissive medium, pilot counter-assay, permissive growth control for S. cerevisiae lifespan shortening project (AID 705;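 active = growth inhibition above 25% in both replicates, a cutoff set 3 SD above the mean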); details: OD615, 24 h, at 10 µM, stronger effect = higher value
[10] = Restrictive medium S. cerevisiae growth inhibition, OD615, pilot screen of yeast lifespan reduction project, restrictive growth control (AID 706;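 active = growth inhibition above a set limit, 3 SD over mean compound inhibition, in both replicates, cut at about 43% in these data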;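 also: modified DeaD lifespan yeast strain shifted to restrictive glucose medium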); details: OD615, 48 h, at 10 µM, stronger effect = higher value
[11] = viability gain of MRP-1-high H69AR cells under doxorubicin, pilot screen, MRP-1 activator project, CellTiter-Glo, duplicate (AID 807;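 active = viability increase at or above a cutoff of the median across tested compounds plus 3 SD, cut at about 8.5% in these data, passing the limit was not always enough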;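 also: compound pretreatment 18-22 h then 72 h combined with doxorubicin; 0% = doxorubicin alone and 100% = vehicle without doxorubicin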); details: H69AR viability with doxorubicin, CellTiter-Glo luminescence; at 10 µM; stronger effect = higher value
[12] = growth suppression of beta-catenin knockout HCT116, pilot screen, human colon tumor cells (AID 823;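 active = cell viability at or below a set limit in both duplicate runs, the limit being the all-compound median minus 4 SD, cut at about 23% in these data, passing the limit was not always enough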;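 also: 0% = wells killed by 20 µM Hyamine and 100% = untreated DMSO cell wells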); details: CellTiter-Glo, 60 h, at 10 µM, stronger effect = lower value
[13] = growth suppression of PTEN-deleted HCT116, pilot screen, cell-based, HCT116 clonal line, CellTiter-Glo (AID 824;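 active = viability at or below 27.92% in each of two runs, the all-compound median minus 4 SD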;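 also: 0% = 20 µM Hyamine control and 100% = vehicle cell control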); details: 60 h, at 10 µM, stronger effect = lower value
[14] = inhibitors of the yeast RAM network, pilot screen, dse1pr::URA3 reporter, 5-FOA selection (AID 869);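 also: 0% = DMSO wells with no growth and 100% = 10 µM 1-NA-PP1 with full growth; RAM network block rescues cells from 5-FOA so hits raise OD615 growth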; details: S. cerevisiae dse1pr::URA3 5-FOA growth, OD615, 2 d; at 10 µM; stronger effect = higher value; strain carries analog-sensitive mutant Cbk1 kinase
[15] = RAM signaling pathway blockade in yeast – S. cerevisiae, Pdr1DBD-CYC8 efflux-inhibited sensitized strain, primary screen (AID 1298;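 active = RAM network inhibition above 8.4% in each of two replicates, 3 SD over the compound average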;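 also: 0% = DMSO untreated cells without growth and 100% = 10 µM 1-NA-PP1 full growth; higher means more yeast growth rescued from 5-FOA killing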); details: S. cerevisiae cbk1-as DSE1-URA3 strain, 5-FOA growth OD615, 2 d; at 50 µM; stronger effect = higher value
[16] = H69AR cells + 2 uM doxorubicin, measured here: viability with 2 uM doxorubicin, stronger effect = lower value
[17] = H69AR cells, compound alone cytotoxicity

Receptor tyrosine-protein kinase erbB-2 (Homo sapiens), sequence (P04626 whole entry, looked up): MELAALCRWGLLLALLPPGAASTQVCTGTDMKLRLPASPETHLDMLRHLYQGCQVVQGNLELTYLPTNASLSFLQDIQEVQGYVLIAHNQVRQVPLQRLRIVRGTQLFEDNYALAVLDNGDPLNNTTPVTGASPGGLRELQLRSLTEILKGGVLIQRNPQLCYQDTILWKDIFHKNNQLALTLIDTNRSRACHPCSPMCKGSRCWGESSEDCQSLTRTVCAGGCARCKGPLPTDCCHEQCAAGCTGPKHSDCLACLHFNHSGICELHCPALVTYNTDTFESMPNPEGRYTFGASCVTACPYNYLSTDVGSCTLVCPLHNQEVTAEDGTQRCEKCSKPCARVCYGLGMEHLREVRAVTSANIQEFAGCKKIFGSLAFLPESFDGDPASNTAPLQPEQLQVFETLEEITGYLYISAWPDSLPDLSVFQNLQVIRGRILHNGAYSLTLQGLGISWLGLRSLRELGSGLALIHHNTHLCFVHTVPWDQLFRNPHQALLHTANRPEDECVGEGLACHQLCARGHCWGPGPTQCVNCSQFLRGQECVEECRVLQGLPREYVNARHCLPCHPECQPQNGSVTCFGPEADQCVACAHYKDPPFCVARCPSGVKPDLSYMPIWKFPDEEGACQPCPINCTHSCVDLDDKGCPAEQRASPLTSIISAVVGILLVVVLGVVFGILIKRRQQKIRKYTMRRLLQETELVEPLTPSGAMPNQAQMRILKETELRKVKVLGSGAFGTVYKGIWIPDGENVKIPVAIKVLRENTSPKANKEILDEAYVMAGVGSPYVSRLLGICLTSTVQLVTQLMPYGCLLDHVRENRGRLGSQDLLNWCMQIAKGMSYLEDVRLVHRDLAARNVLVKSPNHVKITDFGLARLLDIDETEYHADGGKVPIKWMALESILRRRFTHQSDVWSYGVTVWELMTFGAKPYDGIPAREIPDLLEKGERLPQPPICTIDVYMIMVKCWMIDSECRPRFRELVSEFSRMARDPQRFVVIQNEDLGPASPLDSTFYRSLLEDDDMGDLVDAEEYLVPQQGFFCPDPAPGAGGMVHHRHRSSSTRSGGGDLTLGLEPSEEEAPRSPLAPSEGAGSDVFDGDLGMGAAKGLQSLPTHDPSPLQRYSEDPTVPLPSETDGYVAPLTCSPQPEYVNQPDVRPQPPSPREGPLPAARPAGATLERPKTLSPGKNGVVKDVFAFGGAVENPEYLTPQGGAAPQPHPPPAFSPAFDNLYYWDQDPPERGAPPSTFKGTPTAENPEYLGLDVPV

Row | Structure (SMILES) | viability [1] | Her2 level [2] | viability [3] | viability [4] | viability [5] | differential viability (reversal) ([6]; H69AR cells + 2 uM doxorubicin) | viability [6, 16] | viability [6, 17] | inhibition [7] | inhibition [8] | growth inhibition [9] | growth inhibition [10] | viability increase [11] | viability [12] | viability [13] | inhibition [14] | RAM network inhibition [15]
1 | Cc1c(NC(=O)C2CCCCN2S(=O)(=O)c2ccc(Cl)cc2)c(=O)n(-c2ccccc2)n1C (stereo not drawn) | 112% | 120% (inactive) | 112% (inactive) | 90.1% (inactive) | 91.3% (inactive) | -6.92% (inactive) | 98.2% | 91.3% | -3.47% (inactive) | -1% (inactive) | -2.56% (inactive) | -1.4% (inactive) | -1.13% (inactive) | 96.9% (inactive) | 103% (inactive) | 0.76% (inactive) | -0.87% (inactive)
2 | CCN1CCN(C(=O)c2oc(=O)c3ccccc3c2-c2ccc(C)cc2)CC1 | 96% | 102% (inactive) | 96% (inactive) | 98.6% (inactive) | 96.4% (inactive) | -4.83% (inactive) | 101% | 96.4% | -3.07% (inactive) | 5.9% (inactive) | -1.38% (inactive) | -6.39% (inactive) | -3.04% (inactive) | 91.9% (inactive) | 90.5% (inactive) | 2.07% (inactive) | 1.85% (inactive)
3 | CC1NC2(C(=O)N(Cc3ccccc3)c3ccccc32)C2C(=O)N(c3ccccc3)C(=O)C12 (stereo not drawn) | 120% | 100% (inactive) | 120% (inactive) | 95.5% (inactive) | 93.5% (inactive) | 0.575% (inactive) | 92.9% | 93.5% | -4.13% (inactive) | 1% (inactive) | -5.06% (inactive) | -14.4% (inactive) | 1.77% (inactive) | 97.1% (inactive) | 104% (inactive) | 0.29% (inactive) | 3.53% (inactive)
4 | CC1CCc2nn(CC(=O)NCc3ccc4c(c3)OCO4)cc2C1 (stereo not drawn) | 86.5% | 88% (inactive) | 86.5% (inactive) | 90.7% (inactive) | 100% (inactive) | 9.8% (inactive) | 90.6% | 100% | -2.93% (inactive) | 2.79% (inactive) | -0.315% (inactive) | -4.54% (inactive) | -0.84% (inactive) | 108% (inactive) | 94.5% (inactive) | -0.525% (inactive) | 1.68% (inactive)
5 | CCCS(=O)(=O)N1CCN(C(=O)c2cccnc2)CC1 | 97% | 98.5% (inactive) | 97% (inactive) | 93.1% (inactive) | 106% (inactive) | 5.65% (inactive) | 101% | 106% | -0.26% (inactive) | -3.77% (inactive) | -8.47% (inactive) | -15.8% (inactive) | 1.08% (inactive) | 101% (inactive) | 95.2% (inactive) | -0.345% (inactive) | 0.42% (inactive)
6 | CCCc1cc(=O)oc2c(C)c3occ(C)c3cc12 | 112% | 99.5% (inactive) | 112% (inactive) | 64.8% (inactive) | 98.2% (inactive) | 4.94% (inactive) | 93.3% | 98.2% | -0.68% (inactive) | -3.02% (inactive) | -2.79% (inactive) | 0.83% (inactive) | -4.59% (inactive) | 77.4% (inactive) | 79.5% (inactive) | 3.16% (inactive) | 3.02% (inactive)
7 | CCN1CCN(C(=O)C2CC(c3ccc(F)cc3)=NO2)CC1 (stereo not drawn) | 91.5% | 105% (inactive) | 91.5% (inactive) | 103% (inactive) | 99.1% (inactive) | 24.1% (inactive) | 75.1% | 99.1% | -4.1% (inactive) | -6.67% (inactive) | -3.54% (inactive) | 3.61% (inactive) | 0.82% (inactive) | 95.2% (inactive) | 102% (inactive) | 0.095% (inactive) | 2.03% (inactive)
8 | CCN1CCN(c2nc(C)nc3c2sc(=S)n3C)CC1 | 100% | 104% (inactive) | 100% (inactive) | 69.6% (inactive) | 90% (inactive) | -1.33% (inactive) | 91.3% | 90% | -3.73% (inactive) | 0.5% (inactive) | -11.2% (inactive) | -5.22% (inactive) | -2.66% (inactive) | 102% (inactive) | 92.6% (inactive) | 1.04% (inactive) | 1% (inactive)
9 | CCOC(=O)C(C(=O)OCC)C(C)C#CCN1CCCCC1 (stereo not drawn) | 91.5% | 116% (inactive) | 91.5% (inactive) | 87.2% (inactive) | 90.4% (inactive) | 1.13% (inactive) | 89.2% | 90.4% | -3.08% (inactive) | -5.5% (inactive) | -2.21% (inactive) | -1.49% (inactive) | -2.18% (inactive) | 93.9% (inactive) | 97% (inactive) | -0.12% (inactive) | 7.5% (inactive)
10 | Cc1cc(C)nc(SCc2csc(N)n2)n1 | 89.5% | 85% (inactive) | 89.5% (inactive) | 89.6% (inactive) | 90.1% (inactive) | -4.05% (inactive) | 94.1% | 90.1% | -0.26% (inactive) | -2.67% (inactive) | 3.96% (inactive) | 14.9% (inactive) | 1.21% (inactive) | 105% (inactive) | 99.6% (inactive) | 0.605% (inactive) | 4.19% (inactive)
11 | O=C(c1ccco1)N1CCN(C2=NS(=O)(=O)c3ccccc32)CC1 | 104% | 142% (inactive) | 104% (inactive) | 99.1% (inactive) | 94.8% (inactive) | 3.94% (inactive) | 90.8% | 94.8% | -1.69% (inactive) | -12.7% (inactive) | -13.5% (inactive) | -1.96% (inactive) | -2.12% (inactive) | 93.1% (inactive) | 96.3% (inactive) | 0.41% (inactive) | 6.34% (inactive)
12 | Cc1noc(C)c1S(=O)(=O)N1CCN(Cc2ccc3c(c2)OCO3)CC1 | 82.5% | 105% (inactive) | 82.5% (inactive) | 96.7% (inactive) | 95.4% (inactive) | 9.66% (inactive) | 85.7% | 95.4% | -0.93% (inactive) | 0% (inactive) | -5.76% (inactive) | 7.12% (inactive) | -0.42% (inactive) | 95.3% (inactive) | 98% (inactive) | 0.725% (inactive) | 8.84% (inactive)
13 | CCOc1ccc(NC(=O)CN(c2cc(C)cc(C)c2)S(=O)(=O)c2c(C)noc2C)cc1 | 94% | 90.5% (inactive) | 94% (inactive) | 85.2% (inactive) | 74.7% (inactive) | 0.455% (inactive) | 74.2% | 74.7% | 1.67% (inactive) | -1.83% (inactive) | -19.5% (inactive) | -16.8% (inactive) | -3.54% (inactive) | 102% (inactive) | 97.2% (inactive) | 2.2% (inactive) | 8.99% (inactive)
14 | CC1CCC(NC(=O)Cn2ncc3ccccc32)CC1 (stereo not drawn) | 106% | 108% (inactive) | 106% (inactive) | 107% (inactive) | 95.5% (inactive) | 7.93% (inactive) | 87.6% | 95.5% | -3.47% (inactive) | -8% (inactive) | -9.46% (inactive) | 1.29% (inactive) | -0.27% (inactive) | 97.9% (inactive) | 100% (inactive) | 1.21% (inactive) | 1.78% (inactive)
15 | CCOC(=O)N1CCC(NC(=O)Cn2c3c(c(-c4ccccc4Cl)cc2=O)CCC3)CC1 | 94.5% | 92.5% (inactive) | 94.5% (inactive) | 123% (inactive) | 89.7% (inactive) | 0.145% (inactive) | 89.6% | 89.7% | -6.67% (inactive) | -1.67% (inactive) | -9.94% (inactive) | -0.355% (inactive) | -0.33% (inactive) | 88.8% (inactive) | 91.9% (inactive) | 2.06% (inactive) | 4.05% (inactive)
16 | Cc1ccc(-n2c3c(cc(C(=O)NCCCN4CCOCC4)c2=O)C(=O)CC(C)(C)C3)cc1 | 109% | 110% (inactive) | 109% (inactive) | 87% (inactive) | 85% (inactive) | -13% (inactive) | 97.9% | 85% | 0.53% (inactive) | -3.67% (inactive) | -4.99% (inactive) | -4.07% (inactive) | -1.54% (inactive) | 101% (inactive) | 104% (inactive) | -0.26% (inactive) | 3.35% (inactive)
17 | C=CCc1ccccc1OCCCCN1CCCC1 | 70.5% | 101% (inactive) | 70.5% (inactive) | 77.1% (inactive) | 83.3% (inactive) | -1.74% (inactive) | 85.1% | 83.3% | -9.05% (inactive) | -1.31% (inactive) | 7.25% (inactive) | -3.4% (inactive) | -7.03% (inactive) | 77.1% (inactive) | 80.8% (inactive) | 0.91% (inactive) | 1.88% (inactive)
18 | CC(Sc1nc(-c2ccccc2)cc(C(F)(F)F)n1)C(=O)N1CCCC1 (stereo not drawn) | 84.5% | 94.5% (inactive) | 84.5% (inactive) | 89.7% (inactive) | 88.8% (inactive) | -8.49% (inactive) | 97.3% | 88.8% | -4.13% (inactive) | -3.61% (inactive) | -2% (inactive) | -21.7% (inactive) | -2.25% (inactive) | 89.2% (inactive) | 84% (inactive) | 0.895% (inactive) | 1% (inactive)
19 | COc1ccc(N2CCN(C(=O)c3c(-c4ccccc4)noc3C)CC2)cc1 | 91.5% | 108% (inactive) | 91.5% (inactive) | 94.4% (inactive) | 88.1% (inactive) | -4.69% (inactive) | 92.8% | 88.1% | 0.51% (inactive) | 4% (inactive) | -9.57% (inactive) | -10.4% (inactive) | -2.79% (inactive) | 94.4% (inactive) | 90.3% (inactive) | 0.795% (inactive) | 4.5% (inactive)
